Out of some 330,000 compounds screened, about 1,700 (0.52%) were called active. This is one part of a sample in which actives are shown more often than they occur. Unmarked numbers belong to inactive results.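 Rule for the calls: active = GFP response versus DMSO above a set limit, roughly screen mean plus 3 SD (cut at about 180% in these data); inconclusive = fewer than 70 cells counted for a yeast strain; inactive = the rest.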

The assay can be described thus: modulators of MEP2-GFP levels in yeast, primary screen, S. cerevisiae, multiplex flow cytometry, MLPCN library (AID 2016).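 Note: median GFP fluorescence of the barcode-gated MEP2-GFP cells per well.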 Conditions: S. cerevisiae MEP2-GFP strain, 3 h, at 10 µM, active compounds read high, 100% = DMSO control level.
In the case of `CC(C)Cn1cnc2c1c(=O)n(CC(=O)NN)c(=O)n2Cc1ccccc1`, the GFP response vs DMSO is 97.4%.

In the case of `CC(=O)C1=C(C)NC(=O)NC1c1ccc2c(c1)OCO2` (stereo not drawn), the GFP response vs DMSO was 179% [may fluoresce violet] (active).

For `C#CCCOC(=O)N1C2=NC(C(=O)OC)=C(C(=O)OC)[C@@H]3N(C)c4ccc(OC)cc4[C@]23C[C@H]1C(=O)OC`, the GFP response vs DMSO was 89.3%.

With `CCN1/C(=C\c2ccc3ccccc3[n+]2CC)Sc2cc(C)ccc21`, the GFP response vs DMSO is 1150% [may fluoresce green] (active).

With `CCN1/C(=C/c2ccc3ccc(C)cc3[n+]2CC)Sc2ccccc21`, the GFP response vs DMSO was 351% [may fluoresce green] (active).

As to `COc1ccc(CN2CCn3ncc(C(=O)Nc4ccc(Cl)cc4Cl)c3C2=O)cc1`, the GFP response vs DMSO was 107%.

Take `O=C(NC1CCCC1)C(=O)c1c[nH]c2ccccc12`: the GFP response vs DMSO was 90.7%.

As to `COCC1CCN(C(=O)c2ccc3oc(Cc4ccccc4)nc3c2)C1` (stereo not drawn), the GFP response vs DMSO was 101%.

Consider `O=C(O)c1cccc2c1C(=O)N(C1CCCC1)C2`, for which the GFP response vs DMSO is 97.4%.

Consider `CCOc1ccc(C(C(=O)NCCOC)N(CCOC)C(=O)CCC(=O)Nc2ccccn2)cc1` (stereo not drawn), for which the GFP response vs DMSO is 296% [may fluoresce violet] (active).

On to `COc1cccc(NC(=O)C(Sc2nnnn2C)c2ccccc2)c1` (stereo not drawn), for which the GFP response vs DMSO is 100%.

`CCOc1ncccc1C(=O)OCC(=O)N1c2ccccc2CC1C` (stereo not drawn): the GFP response vs DMSO is 92.2%.

Regarding `CCOc1ccc2nc(N(CCN(C)C)C(=O)c3ccc4ccccc4c3)sc2c1`, the GFP response vs DMSO is 233% [may fluoresce violet] (active).

As for `CC1CC(NC(=O)/C(C#N)=C/c2ccc[nH]2)CC(C)(C)C1` (stereo not drawn), the GFP response vs DMSO was 90.7%.

In the case of `CCC1(C)Cc2c(sc3[nH]c(=S)n(Cc4ccccc4)c(=O)c23)CO1` (stereo not drawn), the GFP response vs DMSO is 234% [may fluoresce violet] (active).

For `COc1ccc(C(=O)NN(C)c2nc(-c3ccccc3)cc(C)c2S(C)(=O)=O)cc1`, the GFP response vs DMSO was 287% [may fluoresce violet] (active).

In the case of `CC1CC(=S)Nc2ccccc2N1Cc1ccccc1` (stereo not drawn), the GFP response vs DMSO is 98.4%.

As to `CCOC(=O)c1nnn(-c2nonc2-n2cccc2)c1CN1CCOCC1`, the GFP response vs DMSO was 92.2%.

Turning to `COC(=O)Nc1ncc(CN2C(=O)c3ccccc3C2=O)s1`, the GFP response vs DMSO is 109%.

`O=[N+]([O-])c1ccc(N2CCN(S(=O)(=O)c3ccc4ccccc4c3)CC2)cc1NCc1ccco1`: the GFP response vs DMSO is 91.1%.

Regarding `COc1ccccc1CNC(=O)COn1nnc2ccc(S(=O)(=O)N3CCOCC3)cc21`, the GFP response vs DMSO was 123%.

For `O=C(Cc1ccccc1)NNS(=O)(=O)c1ccc([N+](=O)[O-])cc1`, the GFP response vs DMSO was 94.8%.

Take `CC(C)(C)NC(=O)C(c1ccncc1)N(C(=O)CNC(=O)c1ccco1)c1ccc2c(c1)OCO2` (stereo not drawn): the GFP response vs DMSO is 111%.

As to `CCc1ccc(OCC2c3cc(OC)c(OC)cc3CCN2C(C)=O)cc1` (stereo not drawn), the GFP response vs DMSO was 269% [may fluoresce violet] (active).

Turning to `COCCN1C(=O)N[C@@H](c2ccccc2)C(C(=O)OC)=C1C`, the GFP response vs DMSO is 91.3%.

With `C/C(Cl)=C\Cn1c(Nc2cccc(C)c2)nc2c1c(=O)n(C)c(=O)n2C`, the GFP response vs DMSO was 91.5%.

`C=CCC[C@@H](Cc1ccc(F)cc1)C(=O)O[C@H](CNC(=O)[C@H](CC=C)CC(=O)N(CCO)Cc1ccccc1)c1ccccc1`: the GFP response vs DMSO is 104%.

Consider `CC(NC(=S)NC1CCCCC1)C(c1ccccc1)N1CCOCC1` (stereo not drawn), for which the GFP response vs DMSO is 99.2%.

Take `CCOc1ccc(CCNC(=O)C(CC)n2nc(C)n3c(cc4sccc43)c2=O)cc1OCC` (stereo not drawn): the GFP response vs DMSO is 105%.

Regarding `COc1cccc(-n2c(SCC(=O)NC3CCS(=O)(=O)C3)nc3ccccc3c2=O)c1` (stereo not drawn), the GFP response vs DMSO was 109%.

Turning to `COCCOC(=O)C1=C(C)NC(=O)NC1c1cc2c(cc1Br)OCO2` (stereo not drawn), the GFP response vs DMSO is 95.2%.

Turning to `Cc1cc(C)cc(N(CC(=O)NC2CCCC2)C(=O)CCC(=O)Nc2cc(C)on2)c1`, the GFP response vs DMSO is 327% [may fluoresce violet] (active).

Turning to `CN1CCN(C(=O)Cn2c(C(F)(F)F)nc3ccccc32)CC1`, the GFP response vs DMSO was 103%.

`CCOC(=O)Cc1csc(NC(=O)CN(C)S(=O)(=O)c2ccc3c(c2)CCC(=O)N3)n1`: the GFP response vs DMSO was 96%.

In the case of `CCOC(=O)c1cnc(SCC(=O)NCc2ccco2)nc1N`, the GFP response vs DMSO is 222% (active).

Take `C/C(=N\NS(=O)(=O)c1ccc(Cl)cc1)c1ccc(NC(=O)c2ccco2)cc1`: the GFP response vs DMSO is 102%.

Consider `N#CC(C#N)=CN=c1ccn(Cc2ccc(Cl)cc2Cl)cc1`, for which the GFP response vs DMSO was 107%.

In the case of `CCCN(CCC)CC(O)COc1ccccc1C(=O)Nc1ccccc1` (stereo not drawn), the GFP response vs DMSO is 107%.

Regarding `Cc1cc(C)cc(N(CC(=O)NC2CCCC2)C(=O)CCC(=O)Nc2nccs2)c1`, the GFP response vs DMSO was 107%.

In the case of `O=C(Cn1ncc(N2CCCC2)c(Br)c1=O)c1ccc(Cl)cc1`, the GFP response vs DMSO is 98.2%.

For `Cc1cccc(C)c1NC(=O)CS(=O)CC(=O)N1CCN(c2ccccc2)CC1` (stereo not drawn), the GFP response vs DMSO was 102%.

As for `O=C(Nc1cccnc1Cl)c1cc(-c2cccc(Cl)c2)on1`, the GFP response vs DMSO is 103%.

Take `Cc1cc(=O)oc2cc(OCC3CC(c4ccccc4Cl)=NO3)ccc12` (stereo not drawn): the GFP response vs DMSO is 100%.

In the case of `O=C1N=C(N2CCOCC2)CS1`, the GFP response vs DMSO is 99.2%.

For `O=C1c2ccccc2NC(c2ccc(-c3cccc(Cl)c3)o2)N1O` (stereo not drawn), the GFP response vs DMSO is 103%.

Regarding `CCn1c(C)nc2c1C(=O)c1ccccc1C2=O`, the GFP response vs DMSO was 93.7%.

With `CCN(CC)Cc1cc(C(C)=O)ccc1O`, the GFP response vs DMSO was 103%.

As for `COc1ccc(CCNC(=O)c2ccccc2-c2ccccc2C(=O)O)cc1OC`, the GFP response vs DMSO was 93%.

Turning to `O=c1c(-c2cccc(Cl)c2)c[nH]n1-c1ccccc1`, the GFP response vs DMSO was 193% [may fluoresce violet] (active).

For the compound `COc1ccc(/C=C/CN2CCN(Cc3ccc(C)cc3)C(CCO)C2)cc1` (stereo not drawn), the GFP response vs DMSO was 104%.

Take `Cn1sc(=O)c2cc(S(=O)(=O)NC3CC3)ccc21`: the GFP response vs DMSO is 626% [may fluoresce violet] (active).

As for `Cc1cccc(Nc2nc3c(S(=O)(=O)c4ccccc4)nnn3c3ccccc23)c1C`, the GFP response vs DMSO is 1130% [may fluoresce green] (active).

For the compound `CCOC(=O)Cn1c(=O)oc2cc(S(=O)(=O)N(C)Cc3ccco3)ccc21`, the GFP response vs DMSO is 91.7%.

Consider `O=C(c1ccncc1)N1CCN(S(=O)(=O)c2cc(C(F)(F)F)cc(C(F)(F)F)c2)CC1`, for which the GFP response vs DMSO was 103%.

Turning to `Cc1cccc(NC(=O)c2ccc3nsnc3c2)c1C`, the GFP response vs DMSO is 100%.

With `CCCN1C(=O)C(NC(C)=O)c2cc(OC)ccc21` (stereo not drawn), the GFP response vs DMSO is 107%.

As to `C[n+]1ccc(/C=C/c2c[nH]c3ccccc23)cc1`, the GFP response vs DMSO was 403% (active).

On to `CCC(Oc1ccccc1)C(=O)NCc1cccnc1` (stereo not drawn), for which the GFP response vs DMSO was 101%.

Take `Cc1ccc(SCCSc2ncccn2)cc1`: the GFP response vs DMSO is 106%.

Regarding `COc1ccc(C(=O)N(Cc2ccccc2)c2ccc(C)cc2)cc1S(=O)(=O)N1CCOCC1`, the GFP response vs DMSO is 103%.

In the case of `O=C(CC12CC3CC(CC(C3)C1)C2)Nc1ccc2c(c1)COC2=O`, the GFP response vs DMSO is 99.2%.

For `CC[n+]1cc(C)ccc1/C=C/c1ccc(N(C)C)cc1`, the GFP response vs DMSO is 180% (active).

Turning to `O=C(c1ccccc1)N1CCN(c2ccc([N+](=O)[O-])c(NCc3ccco3)c2)CC1`, the GFP response vs DMSO was 102%.

As to `O=c1c2c(nc3cc(-c4cccc(Cl)c4)[nH]n13)CCCC2`, the GFP response vs DMSO was 98.5%.

In the case of `CCOc1ncccc1C(=O)OCC(=O)NC1CC1`, the GFP response vs DMSO is 100%.

Regarding `CC1CCN(C(=O)/C(=C\c2ccccc2)NC(=O)c2ccccc2)CC1`, the GFP response vs DMSO was 106%.

Turning to `O=C(c1cc(S(=O)(=O)N2CCOCC2)ccc1Cl)N1CCOCC1`, the GFP response vs DMSO is 103%.

For the compound `CC(C)(C)OC(=O)c1c(N)n(CCCN2CCCC2=O)c2nc3ccccc3nc12`, the GFP response vs DMSO was 107%.

On to `CC(=N\NC(=O)c1cc(Br)ccc1O)/C(=N/O)C(=O)Nc1ccccc1`, for which the GFP response vs DMSO was 102%.

Turning to `COc1ccccc1OCCNc1cc(N2CCOCC2)ccc1[N+](=O)[O-]`, the GFP response vs DMSO is 106%.

On to `C=CCN1CC(C)/C(=N\O)CC1C` (stereo not drawn), for which the GFP response vs DMSO is 93.2%.

Take `COc1ccc(/C=C(\C#N)c2c[nH]c3ccccc23)cc1`: the GFP response vs DMSO was 98.7%.

On to `Cc1cc(=O)oc2c3c(cc(OCC(=O)NCCC(=O)N[C@@H](C)C(=O)O)c12)OC(C)(C)CC3`, for which the GFP response vs DMSO is 92.9%.

On to `Cc1c(NC(=O)Nc2cccc([N+](=O)[O-])c2)c(=O)n(-c2ccccc2)n1C`, for which the GFP response vs DMSO was 103%.

For the compound `Cc1cccc(NC(=O)N2CCCCCC2)c1C`, the GFP response vs DMSO was 98.3%.

On to `Cc1nnc(N(Cc2ccco2)C(=O)c2ccno2)s1`, for which the GFP response vs DMSO was 99%.

In the case of `Cc1c(C(=O)OCC(=O)N2CCCC2=O)oc2ccccc12`, the GFP response vs DMSO is 108%.

Consider `COc1ccccc1Nc1nnc(SC(C)C(=O)NC2CC2)s1` (stereo not drawn), for which the GFP response vs DMSO is 100%.

`CCc1ccccc1NC(=O)CSc1nnc([C@@H](NC(=O)OC(C)(C)C)C(C)C)o1`: the GFP response vs DMSO is 88.8%.

For the compound `COc1ccc(-c2sc3ccc(OC)cc3c2C#Cc2ccccn2)cc1`, the GFP response vs DMSO is 87.4%.

For `CCc1nc2ccccc2n(CCOCCOCCn2c(=O)c(CC)nc3ccccc32)c1=O`, the GFP response vs DMSO is 105%.

As to `O=C(CNC(=O)[C@@H]1Cc2ccccc2CN1)NC1CCCCC1`, the GFP response vs DMSO was 99.4%.

As for `O=C(NCc1ccccc1Cl)C1CCN(S(=O)(=O)c2cccc3nonc23)CC1`, the GFP response vs DMSO was 287% [may fluoresce violet] (active).

As to `O=C(COc1ccc(-n2cnnn2)cc1)Nc1ccccc1Cl`, the GFP response vs DMSO was 240% [may fluoresce violet] (active).

Consider `O=C(CSc1n[nH]c(=O)n1-c1ccccc1)Nc1ccccc1C(F)(F)F`, for which the GFP response vs DMSO was 109%.

Consider `CCOC(=O)c1cnc(SCC(=O)Nc2ccccc2C(=O)OC)nc1N`, for which the GFP response vs DMSO is 98.3%.

With `Nc1nc(Sc2ncccc2[N+](=O)[O-])n[nH]1`, the GFP response vs DMSO was 96.3%.

Regarding `CC(C)(C)C(=O)/C(C#N)=C/c1ccc(O)cc1`, the GFP response vs DMSO was 95.4%.

(Values after PubChem BioAssay AID2016 (NMMLSC, 2009).)
